In the library only some 3.4% were active in any assay of this set; here they are far more common.
TEAD-YAP block = TEAD-YAP interaction inhibition, primary screen, TEAD-YAP interaction inhibitor project, luminescence, HEK-TIYL cells; TEAD-Gal4/YAP UAS-luciferase luminescence; inhibition, % at 9.12 µM; 640,000 compounds, 1.4% hits; in the data active = inhibition above about 32%
MITF primary = MITF inhibitors, primary screen, biochemical, AlphaScreen, human | inhibition, % at 2.6 µM | AlphaScreen MITF homodimerization, bead proximity signal | 650,000 compounds, 0.91% hits | Microphthalmia-associated transcription factor (Homo sapiens), O75030; in the data active = inhibition above about 50%
FBW7 activator = FBW7 E3 ligase activators, primary screen, biochemical, AlphaScreen, human. normalized activity (activation), % at 26.1 µM. AlphaScreen FBW7–phospho-cyclin E peptide binding, activator screen. 650,000 compounds, 0.13% hits. F-box/WD repeat-containing protein 7 (Homo sapiens), Q969H0; in the data active = normalized activity above about 1.9%;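 note: purified mutant Fbw7 with reduced substrate affinity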
Target sequence (Q969H0 whole entry, looked up): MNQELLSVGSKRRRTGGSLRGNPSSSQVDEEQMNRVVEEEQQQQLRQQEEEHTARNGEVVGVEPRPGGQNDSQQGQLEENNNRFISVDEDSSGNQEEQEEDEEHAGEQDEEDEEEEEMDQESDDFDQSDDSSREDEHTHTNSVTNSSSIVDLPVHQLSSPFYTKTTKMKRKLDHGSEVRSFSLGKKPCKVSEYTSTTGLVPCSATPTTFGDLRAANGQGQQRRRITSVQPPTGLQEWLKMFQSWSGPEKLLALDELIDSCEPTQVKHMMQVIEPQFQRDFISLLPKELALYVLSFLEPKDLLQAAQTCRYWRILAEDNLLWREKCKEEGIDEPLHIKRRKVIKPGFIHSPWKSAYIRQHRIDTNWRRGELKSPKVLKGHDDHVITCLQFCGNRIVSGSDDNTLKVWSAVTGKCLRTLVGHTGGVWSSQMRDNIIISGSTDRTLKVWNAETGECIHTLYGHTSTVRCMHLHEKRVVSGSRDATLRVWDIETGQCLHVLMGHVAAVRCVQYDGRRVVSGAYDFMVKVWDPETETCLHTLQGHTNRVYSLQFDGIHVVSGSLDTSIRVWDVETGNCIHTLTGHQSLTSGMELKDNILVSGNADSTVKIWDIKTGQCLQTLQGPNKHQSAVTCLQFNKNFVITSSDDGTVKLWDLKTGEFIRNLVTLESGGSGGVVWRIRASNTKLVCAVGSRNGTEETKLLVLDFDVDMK
GPR151 activ = activators of human GPR151, primary screen, cell-based, PathHunter beta-arrestin, luminescence | G-protein coupled receptor 151 (Homo sapiens), Q8TDV0 | PathHunter beta-arrestin GPR151 cells | activation, % at 11.2 µM | 650,000 compounds, 1% hits | AID 1508602, 2020; in the data active = activation above about 4.9%
GPR151 confirm = GPR151 activators, triplicate retest, confirmation, cell-based, PathHunter beta-arrestin, luminescence | shares compounds with GPR151 activ | GPR151 PathHunter beta-arrestin cells, 90 min; % of EA-reagent control over plate median | activation, % at 11.2 µM | 6,700 tested, under 10 active;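 active = mean percent activation across replicates above the confirmation screen cutoff of 4.91%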
GPR119 counter = GPR119 activators in beta-arrestin cells, counter-screen for GPR151 activator project, cell-based, PathHunter beta-arrestin, luminescence, triplicate; shares compounds with GPR151 activ; 90 min; 0 = compound-well median, 100 = enzyme-acceptor control; activation, % at 11.2 µM; 6,700 compounds, 0.3% hits;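 active = mean percent activation in the counterscreen above 29.09%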;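 note: counterscreen on off-target GPR119 to flag nonselective hits from the GPR151 activator screen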
A number is an active result; . = inactive; / = not tested or not shown; ! = not confirmed by another sample.

SMILES	TEAD-YAP block	MITF primary	FBW7 activator	GPR151 activ	GPR151 confirm	GPR119 counter
O=C1CCCN1CCCNC(=S)Nc1ccc(S(=O)(=O)N2CCOCC2)cc1	.	.	.	.	/	/
CN(Cc1ccno1)Cc1ccccc1OCC(O)CN1CCc2ccccc2C1 (stereo unspecified)	.	.	.	.	/	/
O=C(NCc1nnc(SCc2ccccc2Cl)o1)c1ccccc1	.	.	.	.	/	/
COc1ccc(C(=O)NC2C3CC4CC(C3)CC2C4)cc1Cl (stereo unspecified)	.	.	.	.	/	/
CC(C)(C)NS(=O)(=O)c1cc(Br)cnc1N	.	.	.	.	/	/
CCC(=O)Nc1cccc(NC(=S)NC(=O)c2ccccc2OC)c1	.	.	.	8.8	.	.
O=C(NCc1nc2ccccc2[nH]1)c1ccc2nc(Nc3ccc4ncccc4c3)sc2c1	.	.	.	6.3	.	.
O=C(O)c1cc(N2C(=O)C3C4C=CC(C4=C(c4ccccc4)c4ccccc4)C3C2=O)ccc1Cl (stereo unspecified)	.	.	.	5.1	.	.
COc1ccccc1-c1nnc(-c2cc3cc(Br)ccc3oc2=O)o1	.	.	.	.	/	/
C[C@H]1C(=O)N2CCN(Cc3ccc(F)c(F)c3)C[C@@H]2C(=O)N1C	.	.	.	6.8	.	.
Cc1cc(NC(=O)CCc2ccc(C)o2)no1	.	.	.	.	/	/
Cc1nonc1CC(=O)N1CCCC(CCC(=O)N(C)CCc2ccccn2)C1 (stereo unspecified)	.	.	.	7.7	.	.
COC(=O)c1ccc2c(c1)N=C(C)c1cc(C)ccc1S2	.	.	.	.	/	/
Cc1cc(=O)oc2cc(OC(C)C(=O)Nc3ccccc3)ccc12 (stereo unspecified)	.	.	.	5.3	.	.
COC(=O)C(C)CC(C)C(=O)N1CCOCCOCCOCCOCCOCC1 (stereo unspecified)	.	.	.	.	/	/
CCCOc1ccccc1C1C(C(=O)OC)=C(C)NC2=C1C(=O)CC(C)(C)C2 (stereo unspecified)	.	.	.	.	/	/
CSc1ccc(NC(=O)Nc2c(C)n(-c3ccccc3)c(=O)n2C)cc1	.	.	.	6.5	.	.
COc1ccc(COC(=O)C2=C(C)NC3=C(C(=O)CCC3)C2c2ccc(OC)c(O)c2)cc1 (stereo unspecified)	.	.	.	5.0!	.	.
COc1cc2ncnc(NC3CCN(Cc4ccccc4)CC3)c2cc1OC	/	/	/	.	/	/
CNC(=O)CCC(=O)N1CCOc2ccc(Cl)cc21	.	.	.	7.2	.	.
Oc1ccc(C(c2ccc(O)cc2)c2ccc(F)cc2)cc1	.	.	.	7.7	.	.
Cn1cccc1C(=O)OCC(=O)NC(=O)NCc1ccccc1	.	.	.	6.2	.	.
COc1ccccc1N=Cc1c(O)n(-c2ccccc2C)c(=O)[nH]c1=O	.	.	.	6.0	.	.
COc1cccc(CN2CCN(Cc3cccc(OCCO)c3)CC2CCO)c1 (stereo unspecified)	.	.	.	5.2	.	.
Cc1ccc(NC(=O)c2nc[nH]c2C(=O)Nc2ccc(C)cc2)cc1	.	.	.	.	/	/
SMILES	TEAD-YAP block	MITF primary	FBW7 activator	GPR151 activ	GPR151 confirm	GPR119 counter
O=C(NC(c1ccc(F)cc1)c1ccccn1)C1CCN(C(=O)Cc2cccs2)CC1 (stereo unspecified)	.	.	.	.	/	/
Cc1sc(NC(=O)/C=C\C(=O)O)nc1-c1ccccc1	.	.	.	6.9	.	.
Nc1nc(SCc2cn3cc(Br)ccc3n2)n[nH]1	.	.	.	7.6	.	.
COCCNc1nc(SCC(=O)NCCc2ccc(S(N)(=O)=O)cc2)nc2ccccc12	.	.	.	4.9	.	.
CCn1nc(C)c(CN2CCOc3ccc(C(C)(O)COc4ccccc4)cc3C2)c1C (stereo unspecified)	.	.	.	6.3	.	.
COc1ccc(-c2cccc(C(=O)NCc3ccc4c(c3)OCO4)c2)cc1	.	.	.	.	/	/
Cc1ccc(C(=O)COC(=O)C(C)N2C(=O)C3C4CCC(C4)C3C2=O)cc1 (stereo unspecified)	.	.	.	5.4	.	.
O=C1CC(c2ccco2)CC2=C1C(c1ccco1)Nc1ccccc1N2 (stereo unspecified)	.	.	.	.	/	/
